# Compound activity as filed in PubChem.
# Rows were chosen to be rich in hits. Some 8% of all compounds tested hit in one or more screens of this group.
# SW480 rereplic – DNA re-replication induction in SW480 cells. SW480 DNA re-replication, Hoechst DNA content imaging, 48 h. hit rate 1.8% among 340,000. Potency, µM (doses to about 46.1 µM), without a hit: at the highest dose re-replication activation, hits mostly activators. AID 624297; further: % of control where 0% means no effect; nearly all actives have a fitted effect of over 55% in size
#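 First, 250 cells per well were seeded. Next, compound or vehicle (23 nL) was pinned in, plates sat 48 hr at 37 C. Finally Hoechst was added for 40 min before fluorescence scanning.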
# HT1080NT lethal – kills 2HG-producing HT-1080-NT fibrosarcoma cells | HT-1080-NT fibrosarcoma viability, CellTiter-Glo ATP luminescence, 48 h | hit rate 1.6% among 360,000 | Potency, µM (series often up to 46.1 µM), inactives show top-dose activity, negative = less viability, hits mostly cytotoxic | AID 686970;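 further: NT is the 2HG producing partner of a matched IDH1 knockdown line; 0% = DMSO-treated cells and -100% = media-only wells without cells; nearly all actives have a fitted effect of over 55% in size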
#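 750 cells/well, RPMI + 5% FBS; 2 h settle, compound pin-transfer, 48 h at 37 degrees C. CellTiter-Glo 10 min RT, luminescence. Normalized to DMSO and media-only wells.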
# HT1080 IDH1KD tx – HT-1080 IDH1 knockdown cell toxicity (counter line); Potency, µM (highest dose often 46.1 µM), for the others: at the highest dose activity, negative = toxicity, hits mostly cytotoxic; hit rate 2% among 360,000; HT-1080 IDH1 knockdown viability, ATP luminescence, 48 h; AID 686971;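 further: 0% = DMSO wells and -100% = cell-free medium wells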
#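 In this qHTS, HT-1080 cells depleted of IDH1 are exposed for 48 h at 37 °C to compound titrations. Toxicity is scored from CellTiter-Glo luminescence, with DMSO as full viability and medium alone as none.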
# KB-V1 cytotox – kills drug-selected multidrug resistant KB-V1 cells; KB-V1 MDR cells viability, CellTiter-Glo, 72 h; Potency, µM (series often up to 46.1 µM), most hits filed as cytotoxic; hit rate 3.4% among 400,000; further: on the % scale 0 is the no-effect control and ±100 the full control effect; nearly all actives have a fitted effect of over 60% in size
#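 Cytotoxicity via CellTiter-Glo luminescence after 72 h compound exposure at 37 degrees C. Cells: drug-selected KB-V1 line, DMEM phenol-red free plus 10% FBS. Compounds tested at multiple concentrations; normalized data fitted to concentration-effect curves.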
# KB-3-1 cytotox – kills parental KB-3-1 adenocarcinoma cells; KB-3-1 viability, CellTiter-Glo ATP luminescence, 72 h; Potency, µM (titrated, usually from 46.1 µM), hits mostly cytotoxic; hit rate 1.4% among 400,000; AID 1347075; further: on the % scale 0 is the no-effect control and ±100 the full control effect; nearly all actives have a fitted effect of over 60% in size
#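 Luminescent ATP read-out (CellTiter-Glo) measures survival of drug-naive KB-3-1 cells after 72 h compound exposure at 37 °C. Titration series was screened from lowest to highest concentration, with DMSO vehicle plates as background controls.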
# MCF10A rerep – DNA re-replication induction in MCF 10a cells; MCF 10A DNA re-replication, Hoechst nuclear intensity, 48 h; Potency, µM (titrated, usually from 46.1 µM), for the others: top-dose activity, positive = re-replication, usual class: activators; hit rate 2.9% among 350,000; further: % of control where 0% means no effect; nearly all actives have a fitted effect of over 50% in size
# Starred values were filed as active, the others as inactive; i = inactive; u = inconclusive; x = no result given. The call rests on the fitted dose curve; in most records, active means well fitted curve in the direction sought with a large enough effect; inconclusive means small, poorly fitted or top-dose-only effect, or another doubt; inactive means no such curve, though single readings can be large; an effect the other way counts as inactive or inconclusive. Potency means the concentration at half of the fitted maximal effect.
SMILES,SW480 rereplic,HT1080NT lethal,HT1080 IDH1KD tx,KB-V1 cytotox,KB-3-1 cytotox,MCF10A rerep
Cc1cc(Cl)ccc1Oc1ccccc1C(=O)CC#N,5%,-3%,-1%,i,i,23µM*
COc1cccc(CN2C(=O)C3(SCC(=O)N3c3ccc(C(C)C)cc3)c3ccccc32)c1 (configuration not stated),x,x,x,18µM*,u,x
O=C(NCc1ccccn1)c1ccc(-c2ccccc2)cc1,-36%,8%,-10%,i,i,0%
Cc1sc2nc(C)n(/N=C/N(C)C)c(=O)c2c1C,15µM*,-6%,25%,i,i,0%
O=c1[nH]c(CSc2nnc(Nc3ccccc3)s2)nc2ccccc12,16µM*,-1%,-1%,i,i,22%
Cc1ccc(NC(=O)C2CCCN(c3ncccn3)C2)cc1C (configuration not stated),-8%,0%,0%,i,i,14%
O=c1cc(NCCc2ccccc2)c2ccccc2o1,2%,-23%,-19%,13µM*,u,-1%
CCSc1cc(N2CCCC2)nc(-c2ccc(F)cc2)n1,-5%,3%,8%,i,i,5%
O=C(NC(Cc1c[nH]c2ccccc12)C(=O)N1CCOCC1)c1cccs1 (configuration not stated),1%,15%,13%,i,i,-11%
O=P(OC1CCCCC1)(OC1CCCCC1)C(O)c1cccnc1 (configuration not stated),-8%,0%,10%,i,u,1%
CCN(CC)c1ccc(NC(=O)c2c(C)nn(-c3ccc(F)cc3)c2-n2cccc2)c(C)c1,x,x,x,21µM*,u,x
O=C(NC(=S)Nc1ccccc1Cl)c1cncc(Br)c1,1%,4%,20%,i,i,-2%
COc1ccc(NC(=O)c2ccc3[nH]c(C)c(C)c3c2)c(OC)c1,5%,-4%,-20%,i,i,18%
Cc1ccc(C)c2c1[nH]c1ccc([N+](=O)[O-])cc12,-3%,-25%,u,8.2µM*,u,20%
Cc1ccnc(NS(=O)(=O)c2ccc(NC(=O)C3CC=CCC3C(=O)O)cc2)n1 (configuration not stated),1%,10%,-1%,i,i,-7%
c1ccc(N2CC3CCc4ccccc4C3=N2)cc1 (configuration not stated),7.3µM*,-12%,7%,i,i,21µM*
CC(=O)c1ccc(N2CCN(C(=O)c3ccccc3SCC(=O)NCc3ccco3)CC2)c(F)c1,-8%,-8%,-7%,21µM*,i,1%
CC(=NNc1nc2ccccc2s1)c1ccncn1,u,u,u,u,7.3µM*,7.3µM*
COc1ccc(-c2n(CC(=O)OC3CC(C)CCC3C(C)C)c3ccccc3[n+]2C)cc1 (configuration not stated),-37%,6.5µM*,5.8µM*,u,u,u
Cc1cc(N2CCOCC2)nc2ccc(NC(=O)C3CCCCC3)cc12,x,x,x,i,u,x
CS(=O)(=O)c1ccc(C(=O)OCC(=O)N2CC(=O)Nc3ccccc32)cc1[N+](=O)[O-],x,x,x,i,u,x
O=C(CN1CCCC1)N1c2ccccc2Sc2ccccc21,-5%,0%,-4%,i,i,11%
CCOC(CNc1cc(C)nc2c(-c3ccccc3OC)c(C)nn12)OCC,-3%,-13%,-1%,u,i,7%
CCCCCOc1ccc(C(=O)OC(C)C(=O)NCc2ccco2)cc1 (configuration not stated),u,u,21µM*,u,u,-2%
